Test results from PubChem BioAssay AID1030 (National Center for Advancing Translational Sciences (NCATS), 2008).
In all, about 220,000 compounds went through this assay and about 16,000 (7.3%) were called active. Another 25% or so got no clear call; they are omitted. What follows is part of a selection rich in actives, with near analogues and random picks from the rest. Where a call stands in place of a potency, no number is given. A number with no mark means an inactive call. The call rests on the fitted dose curve; in most records, active means well fitted inhibition curve with a large enough effect (not every such curve was filed as active); inconclusive means small, poorly fitted or top-dose-only effect, or another doubt; inactive means no such curve, though single readings can be large or run the other way.

The compounds below were run against Aldehyde dehydrogenase 1A1 (Homo sapiens) (UniProt P00352) (assay: qHTS Assay for Inhibitors of Aldehyde Dehydrogenase 1 (ALDH1A1)). Details: Purified ALDH1A1, NADH fluorescence, propionaldehyde substrate; series mostly up to 75.3 µM.
Potency means the concentration at half of the fitted maximal effect.

Aldehyde dehydrogenase 1A1 (Homo sapiens), sequence (P00352 whole entry, looked up): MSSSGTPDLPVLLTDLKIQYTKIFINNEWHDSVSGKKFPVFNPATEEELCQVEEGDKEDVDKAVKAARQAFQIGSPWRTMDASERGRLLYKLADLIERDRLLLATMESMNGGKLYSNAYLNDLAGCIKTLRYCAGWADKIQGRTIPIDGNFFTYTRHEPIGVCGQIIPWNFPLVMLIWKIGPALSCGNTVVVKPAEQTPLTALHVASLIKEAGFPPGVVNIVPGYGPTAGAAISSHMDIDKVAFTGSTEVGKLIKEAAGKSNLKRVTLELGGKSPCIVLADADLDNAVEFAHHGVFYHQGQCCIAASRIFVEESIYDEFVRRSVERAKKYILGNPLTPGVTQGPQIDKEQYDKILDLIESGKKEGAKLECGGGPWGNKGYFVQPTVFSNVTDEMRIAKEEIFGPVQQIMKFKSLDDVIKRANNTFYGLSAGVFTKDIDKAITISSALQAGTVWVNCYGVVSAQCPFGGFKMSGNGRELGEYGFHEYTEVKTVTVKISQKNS

Compound	activity, negative = inhibition	Potency
COc1ccc(-c2csc(NC(=O)c3ccc(N4C(=O)CCC4=O)cc3)n2)cc1OC		inactive
NNC(=O)COc1ccc(C2SCCS2)cc1		3.98 µM (active)
CCCC(=O)NC(=S)Nc1ccc(CN2CCOCC2)cc1		inactive
NC(=O)N1CCc2ccccc21		inactive
CCO[C@@H]1OC(C(N)=O)=C[C@H](c2ccc(Br)cc2)[C@H]1CCCO		inactive
CCC(=O)Nc1cccc(NC(=O)c2cccnc2)c1		inactive
O=C(N/N=C/c1ccco1)c1ccc(NC(=O)C2CC2)cc1		inactive
Cc1cc(C)cc(OCC(=O)Nc2ccc(S(=O)(=O)Nc3ccccn3)cc2)c1		inactive
Cc1ccc2c(c1)C1CN(C)CCC1N2C(=S)Nc1ccc(OC(F)F)cc1 (configuration not stated)		inactive
O=C(O)CCCCOn1ccnc1		inactive
N#C/C(=C\c1ccc(O)c(O)c1)C(=O)NCc1ccccc1		inactive
COCCN1C(=O)N[C@@H](CCc2ccccc2)[C@H](C(C)=O)[C@H]1C	3.4% [at 13.5 µM]	
CCOc1cc(/C=N/O)cc(Br)c1OC		inactive
Nc1c(Cl)cc(S(N)(=O)=O)cc1S(N)(=O)=O		inactive
Cc1ccc(S(=O)(=O)N(C)C)cc1NC(=O)c1ccccc1Br		inactive
Cc1cc([N+](=O)[O-])c(N2CCC[C@@H]2C(=O)O)c([N+](=O)[O-])c1		inactive
C/C(CC(=O)Nc1ccc(C)cc1C)=N\NC(=O)C(C)C		inactive
O=C(NCc1ccc2c(c1)OCO2)c1ccc2c(c1)C(=O)N(CC1CCCO1)C2=O (configuration not stated)		1.58 µM (active)
COc1cccc(NS(=O)(=O)c2ccc3[nH]cc(C(=O)NCCCOC(C)C)c(=O)c3c2)c1		11.2 µM (active)
Cc1nn2cc(-c3ccc(Cl)cc3)cnc2c1Br		inactive
COCCn1c(C)cc(C(=O)CSc2nc3ccccc3c(=O)n2C(C)COC)c1C (configuration not stated)		inactive
c1ccc(CSc2nnc(-c3ccco3)c(-c3ccco3)n2)cc1		2.82 µM (active)
Cc1cccc(N2C(=O)SC(SC(=Nc3ccccc3)Nc3ccccc3)C2=O)c1 (configuration not stated)		15.8 µM (active)

Compound	activity, negative = inhibition	Potency
O=C(Cn1cnc2c(nnn2-c2ccccc2)c1=O)N1CCC(Cc2ccccc2)CC1		inactive
CCOC(=O)N1CCN(C(=O)CSc2ccc(Cl)cc2)CC1		inactive
COC(=O)c1cc2c(ccn2C)n1C		inactive
CCOc1ccc(N2C(=O)CN(c3cccc4ccccc34)C2=S)cc1		inactive
S=c1[nH]nc(CSCc2ccc(Cl)cc2Cl)n1-c1ccccc1		3.55 µM (active)
CCOC(=O)c1ccc(N2C(=O)CC(N(C)Cc3ccccc3)C2=O)cc1 (configuration not stated)		11.2 µM (active)
NC(=O)C[n+]1cccc(C(N)=O)c1		inactive
CCN(CCCNC(=O)CSc1cc(=O)n(C)c2cc(Cl)ccc12)Cc1ccccc1		inactive
CC(C)(C)C(=O)NCCCNc1ccc([N+](=O)[O-])cc1		inactive
Cc1cc(=O)[nH]c(=S)[nH]1		inactive
CCc1ccc2c(c1)C(c1ccc([N+](=O)[O-])cc1)=NNC(c1ccccc1)=N2		inactive
O=[N+]([O-])c1ccccc1NCc1ccc(Cl)cc1		inactive
O=C(NNC(=S)Nc1ccccc1)c1cccc(S(=O)(=O)N2CCOCC2)c1		28.2 µM (active)
Cc1sc2nc(CC(N)=O)[nH]c(=O)c2c1-c1ccccc1		7.08 µM (active)
CCOC(=O)c1c(N)nn(C(=O)c2ccccc2)c1-c1ccccc1		inactive
COC(=O)c1ccccc1NC(=O)c1ccccc1NS(C)(=O)=O		inactive
O=C(NCC1CCCO1)C1CCN(C2CCN(C(=O)C3CCCCC3)CC2)CC1 (configuration not stated)		inactive
Clc1ccc(-c2cc(-c3ccccn3)on2)c(Cl)c1		inactive
COc1ccc(CCNC(=O)COC(=O)Cc2cc(OC)c(OC)c(OC)c2)cc1		inactive
CCN(C(=O)Cc1nc(N)n[nH]1)C1(C(=O)Nc2ccccc2)CCCCC1		inactive
CC(C)=C1C2CCC1C1C(=O)N(NC(=O)c3ccco3)C(=O)C21 (configuration not stated)		inactive
COC(=O)CSC1=C(C#N)C(c2ccccc2OC)C(C(=O)OC)C(=O)N1 (configuration not stated)		inactive
COc1ccc(OC)c(N=Cc2c(O)[nH]c3ccccc23)c1		inactive

Compound	activity, negative = inhibition	Potency
COc1ccc(NC(=O)Cn2c(-c3ccc(OC)cc3)cn(-c3ccc(C)cc3)c2=O)cc1		15.8 µM (active)
COc1ccccc1NC(=S)N1CCC(NC(=O)C23CC4CC(CC(C4)C2)C3)CC1		inactive
COC(=O)c1cc(Cl)c(NC(=O)c2ccco2)cc1OC		inactive
O=C(O)Cc1ccc(NCc2ccccc2Cl)cc1		inactive
Cc1cccc(NC(=S)Nc2ccc(Br)cc2)c1		inactive
Cn1c(=O)[nH]c(=O)c2c1nc(N1CCN(CCO)CC1)n2CCSc1nc2ccccc2s1		inactive
Cc1ccnc(-n2sc3ccccc3c2=O)n1		1.26 µM (active)
Cc1c(NC(=S)NCc2ccc(F)cc2)cccc1[N+](=O)[O-]		31.6 µM (active)
Cc1ccc(NC(=O)CC(=O)Nc2ccc(C)cc2)cc1		inactive
Cc1cc(=O)[nH]c(SCC(=O)N2c3ccccc3CC2C)n1 (configuration not stated)		inactive
CC(C)OC(=O)Cn1nc(C(F)(F)F)c2c1CCCC2		inactive
O=C1CCC(=O)N1c1ccc(NCCc2ccccc2F)c([N+](=O)[O-])c1		inactive
CCc1ccc(NC(=O)Nc2ccncc2)cc1		inactive
Cc1ccc(SCCC(=O)NCc2ccccn2)cc1		inactive
COc1ccccc1CNC(=O)c1cc(=O)c2ccccc2o1		inactive
COc1cccc(OC)c1CN(C)C(=O)c1cnccc1C(F)(F)F		inactive
CCOC(=O)COc1ccc([N+](=O)[O-])cc1		inactive
CCCCC(CC)CNC(=O)C(=O)C1C(=O)Nc2ccccc21 (configuration not stated)		2 µM (active)
COc1ccccc1N1CCN(C(=O)C(=O)N/N=C/c2ccccc2F)CC1		inactive
O=C(Nc1ccc(CSc2ccccc2)cc1)c1ccc(CN2CCOCC2)cc1		inactive
O=C(CC1CCCCC1)NCc1ccc(F)cc1		inactive
